This is an account of results in PubChem BioAssay (NCI).

Several values for one entry are separate records, joined by “and”; a condition that tells them apart may be missing. Equal entries are not always repeated. About 83,000 compounds went through this panel and 20% of them were active in at least one assay; those are over-represented in the sample as a whole.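 Values shown are percent growth following 48 h exposure of cells in 96-well plates to a single concentration of compound; below 10 was considered active.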 Unmarked numbers belong to inactive results. Activity calls are given as the source filed them.

The experiment has as its system NCI-H460 lung. In words: NCI-60 one-dose screen, 48 h (100 = growth as untreated, 0 = no growth, -100 = all killed). The settings on record: 10 µM unless noted.
As to `COc1ccc(NC2=C(I)C(=O)C(C)=C(C)C2=O)cc1`, the growth was 97.9%.

In the case of `CC(=O)Nc1cccc(-n2c(COc3ccc(Br)cc3)nc3ccccc32)c1`, the growth was 105% and 107%. On to `CCCSc1nnc(-c2sc3nc4ccccc4n3c2C)o1`, for which the growth is 103%. The result for `COc1cc(/C=N/NC(=O)c2ccc(OCc3nc4ccc(C)cc4[nH]3)cc2)cc(OC)c1OC` reads 33.6%; that for `COc1cc(CNC(=O)C[C@H](C)CCC=C(C)C)ccc1OCc1cn(-c2ccccc2Cl)nn1`, 78.4%. As for `Cc1ccc(C(=O)Nc2cc(-n3ccnc3)cc(C(F)(F)F)c2)cc1-n1cc(-c2cnc3cccnn23)nn1`, the growth was 97%.

Turning to `O=C(Nc1ccc(Cl)c(C(F)(F)F)c1)N1CCN(c2cc(-c3cn(-c4ccccc4)nc3-c3cccc(O)c3)ccn2)CC1`, the growth is 7.84% (active).

As for `FC(F)(F)CN1CCN(CCn2c(C(F)(F)F)cc3c(Cl)ncnc32)CC1`, the growth was -41.2% (active). For `Nc1nnc(-c2cncc(Br)c2)c(-c2c[nH]c3ccc(Br)cc23)n1`, the growth is 39.6%. With `Nc1cc(-c2c[nH]c3ccc(Cl)cc23)nc2cc(-c3c[nH]c4ccccc34)nn12`, the growth was -65.9% (active). In the case of `CN(C)CCOc1ccc(C(=O)C2[C@H](c3ccc(Cl)cc3)[C@@H](c3ccccc3)NC23C(=O)Nc2ccc(Cl)cc23)cc1` (stereo partly specified), the growth was -87.4% (active).

Consider `O=C(NNC(=S)NC(=O)c1ccccc1)c1ccc(OCc2nc3ccc(Cl)cc3[nH]2)cc1`, for which the growth was 11.6%.

As to `O=C(c1ccc(Cl)cc1)C1[C@H](c2ccccc2Cl)[C@@H](c2ccccc2)NC12C(=O)Nc1ccc(Br)cc12` (stereo partly specified), the growth is -78.8% (active). In the case of `COc1ccc(CCC2NCCc3c(Br)c4c(c(OC)c32)OCO4)cc1` (stereo unspecified), the growth is 9.1% (active). The result for `O=C(Nc1ccc(Br)cc1)Nc1ccc(-c2ccc3c(c2)NC(=O)/C3=C\c2ccc[nH]2)cc1` reads 8.75% (active). `O=C(Nc1ccc(S(=O)(=O)N2CCCCC2)cc1)C(Cl)Cl`: the growth was 108%. Turning to `O=C(N/N=C/c1ccc(Br)o1)c1[nH]c2ccc(Br)cc2c1-c1ccccc1`, the growth was -63% (active).

Regarding `COc1cc(/C=C/C(=O)c2ccc(S(=O)(=O)NCCNc3nc(N(C)C)nc(N4CCOCC4)n3)cc2)cc(OC)c1OC`, the growth is -100% (active).

On to `CCCCNC(=S)Nc1ccc(OCc2nc3ccc(Cl)cc3[nH]2)cc1`, for which the growth is 15.6%.

As for `COc1ccc(-c2cc(C(=O)N=Nc3c(O)[nH]c4ccc(Cl)cc34)c3ccccc3n2)cc1OC`, the growth is 111%.

Consider `NS(=O)(=O)c1cccc(Nc2nc(SCC(=O)c3ccc(F)cc3)nc3ccccc23)c1`, for which the growth is 12.5%. As for `COc1ccc2[nH]c(O)c(N=Nc3nc(-c4ccccc4)cs3)c2c1`, the growth is 12.3%. The result for `COc1ccc(OC)c(Cn2cc(C#N)c(N)c2C(=O)c2ccc(Br)cc2)c1` reads 41.8%; that for `CC1=C(C)C(=O)C(N2CCSCC2)=CC1=O`, 105%; that for `N#Cc1c(-c2ccc(F)cc2)nc(SCc2ccc(F)cc2)nc1N1CCNCC1`, -85.1% (active).

As for `COc1ccc2[nH]cc(-c3cc4nc(-c5cn(C)c6ncccc56)cc(N)n4n3)c2c1`, the growth was -58.3% (active). `O=C1Nc2ccccc2/C1=C\c1ccc(OCC(=O)c2ccc(Br)cc2)cc1`: the growth was 58.5%. Turning to `Nc1nn2c(-c3cc4ccccc4oc3=O)ccnc2c1N=Nc1ccccc1`, the growth is 44.4%. For `O=c1c(-c2nc(-c3ccccc3)c(-c3ccccc3)[nH]2)coc2ccc(F)cc12`, the growth is 19%. For `Cc1ccccc1Nc1nnc(-c2c[nH]c3ccccc23)o1`, the growth is 20.1%. The result for `O=CNc1cccc(-n2cnc3cc(-c4ccc(O)cc4)ccc32)c1` reads 16.7%; that for `CC1(C)CC(=O)C2=C(C1)OC(N)=C(c1nc3ccccc3[nH]1)C2c1ccc(Cl)cc1` (stereo unspecified), 57% and 112%. As to `CN1C(=O)/C(=C\C(=O)c2cc3ccccc3oc2=O)c2ccccc21`, the growth was 92.1%. Next, `Cc1ccc(C2CC(c3ccc(NC(=S)Nc4ccccc4)cc3)=NN2c2ccc(S(N)(=O)=O)cc2)cc1` (stereo unspecified): -11.1% (active); `COc1cc(CNC(=O)[C@]23CCC(C)(C)CC2C2=CCC4[C@@]5(C)CCC(OC(C)=O)C(C)(C)C5CC[C@@]4(C)[C@]2(C)CC3)ccc1OCc1cn(-c2ccc(Cl)cc2Cl)nn1` (stereo partly specified): 105%. Regarding `Nc1ccc(-c2ccc3ncnc(N4CCc5cc(F)c(Cl)cc54)c3c2)cn1`, the growth is 25.6%.
